Values joined by “and” are separate entries in the source; they are usually repeats but may differ in a detail not shown here. Equal entries are not always repeated. The panel holds about 79,000 compounds, 15% with a hit somewhere; the sample as a whole holds those more often. A structure can be active in one record and inactive in another. Active and inactive are the calls of the source. Cut-off read from the data, not from the text of the source: active = growth inhibition above about 70%; inactive = the rest.
Assay: NCI Yeast Anticancer Drug Screen. Data for the rad50 strain (AID 155);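 note: 0% = growth of vehicle-only cultures of the same strain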
Details: S. cerevisiae rad50 strain growth inhibition; at 50.0 µM (retest, dose inferred, filed as 5.0); stronger effect = higher value
Summary of the method: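 Vehicle-treated cultures provide the reference for the growth inhibition reported for compound-exposed, repair-deficient yeast.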

**Q.** With `O=C(c1ccc(Br)cc1)C1C(c2ccccc2)N1C1CCCCC1` (stereo not drawn) as the compound, how does the growth inhibition read?
**A.** 79% (active)

**Q.** With `Cc1cccc2cc3ccccc3c[n+]12` as the compound, how does the growth inhibition read?
**A.** 63% (inactive)

**Q.** With `Cc1ccc(P(=O)(c2ccc(C)cc2)c2ccc(C)cc2)cc1.Cc1ccc(P(=O)(c2ccc(C)cc2)c2ccc(C)cc2)cc1.[Cl][Sn]([Cl])([Cl])[Cl]` as the compound, how does the growth inhibition read?
**A.** 1% (inactive)

**Q.** For `c1ccc(P(CCP(c2ccccc2)c2ccccc2)CCP(c2ccccc2)c2ccccc2)cc1`, which growth inhibition is on record?
**A.** 98% (active)

**Q.** With `O=[N+]([O-])c1cc2c([N+](=O)[O-])cccc2o1` as the compound, how does the growth inhibition read?
**A.** 98% (active)

**Q.** With `O=C1CCC[N]1[Hg][N]1CCCC1=O` as the compound, how does the growth inhibition read?
**A.** 46% (inactive)

**Q.** Which growth inhibition does the source give for `Oc1c(Cl)c(Cl)c(Cl)c(Cl)c1Cl.[Cu+2]` here?
**A.** 98% (active)

**Q.** For `ClCCN(CCCl)c1ccc(C=NCCCCN=Cc2ccc(N(CCCl)CCCl)cc2)cc1`, which growth inhibition is on record?
**A.** 82% (active)

**Q.** For `CC(C(=O)C1CCCCC1)[n+]1ccccc1` (stereo not drawn), which growth inhibition is on record?
**A.** -2% (inactive)

**Q.** For `CN(C)CC1CCCCC1=O` (stereo not drawn), which growth inhibition is on record?
**A.** 36% (inactive)

**Q.** For `CSc1nncc(=O)[nH]1.[Hg]`, which growth inhibition is on record?
**A.** 99% (active)

**Q.** For `CNC(=O)N1CN(c2ccccc2)C2(CCN(CCCC(=O)c3ccc(F)cc3)CC2)C1=O`, which growth inhibition is on record?
**A.** 31% (inactive)

**Q.** Which growth inhibition does the source give for `O=C(OCc1ccccc1)C(C(Cl)c1ccccc1)N(Cc1ccccc1)Cc1ccccc1` (stereo not drawn) here?
**A.** 53% (inactive)

**Q.** For `O=C1C=C(Cl)C(=O)C=C1Cl`, which growth inhibition is on record?
**A.** 99% (active)

**Q.** For `CC(=O)[O][Hg][c]1ccccc1N`, which growth inhibition is on record?
**A.** 60% (inactive)

**Q.** For `CCOP(=O)(Cc1cccc2ccccc12)OCC`, which growth inhibition is on record?
**A.** 13% (inactive)

**Q.** For `Nc1c(Cl)cccc1C(=O)O`, which growth inhibition is on record?
**A.** 4% (inactive)

**Q.** Which growth inhibition does the source give for `CC(=O)O[C@H]1CC[C@H]2[C@@H]3CCC4=CC(=O)CC[C@@H]4[C@H]3CC[C@]12C` here?
**A.** 93% (active)

**Q.** For `C1CC[N-]CC1.CC(=N\O)/C(C)=N/O.CC(=N\O)/C(C)=N/O.OC1[CH-]CCCC1.[Co+2]`, which growth inhibition is on record?
**A.** 20% (inactive)

**Q.** With `c1ccc(C(C(=Nc2ccc(Cc3ccc(N=C(C(c4ccccc4)c4ccccc4)N4CC4)cc3)cc2)N2CC2)c2ccccc2)cc1` as the compound, how does the growth inhibition read?
**A.** 86% (active)

**Q.** For `CCN(Cc1ccccc1)CC(O)c1ccc(Cl)c(Cl)c1` (stereo not drawn), which growth inhibition is on record?
**A.** 99% (active)

**Q.** With `CC(=O)OC1C(O)C(C)OC(OC2C(OC(=O)C3CCC4C(C3)OC3(CC(OC(=O)/C=C/c5ccccc5)C(C)CO3)C43CO3)OC(C)C(O)C2OC(C)=O)C1O` (stereo not drawn) as the compound, how does the growth inhibition read?
**A.** 96% (active)

**Q.** For `CCCCC(CC)CNP(=S)(NCC(CC)CCCC)NCC(CC)CCCC` (stereo not drawn), which growth inhibition is on record?
**A.** 37% (inactive)

**Q.** Which growth inhibition does the source give for `Oc1c(-c2ccccc2)cc(-[n+]2c(-c3ccccc3)cc(-c3ccccc3)cc2-c2ccccc2)cc1-c1ccccc1` here?
**A.** 99% (active)

**Q.** For `Cc1ccc([C@H]2N[C@@H]2c2ccccn2)cc1`, which growth inhibition is on record?
**A.** -22% (inactive)

**Q.** With `CC[CH2][Sn]([CH2]CC)([CH2]CC)[CH2]CCBr` as the compound, how does the growth inhibition read?
**A.** 99% (active)

**Q.** With `O=[N+]([O-])c1cc(S(=O)(=O)F)ccc1S` as the compound, how does the growth inhibition read?
**A.** 89% (active)

**Q.** Which growth inhibition does the source give for `CCCCN(CCCC)CCc1ccc(OC(=O)c2ccc(N)cc2)cc1` here?
**A.** 76% (active)

**Q.** With `Cc1ccc(C(=O)OC(C(=O)O)C(OC(=O)c2ccc(C)cc2)C(=O)O)cc1` (stereo not drawn) (tested in a mixture with another compound) as the compound, how does the growth inhibition read?
**A.** 79% (active)

**Q.** Which growth inhibition does the source give for `N#C[S-].[Ce+3].c1ccc(-c2ccccn2)nc1.c1ccc(-c2ccccn2)nc1.c1ccc(-c2ccccn2)nc1` here?
**A.** 98% (active)

**Q.** With `Nc1nc(N)c(-c2ccc(Cl)c(Cl)c2)c(CCc2ccc(CNC(=O)c3ccc(S(=O)(=O)F)cc3)cc2)n1` as the compound, how does the growth inhibition read?
**A.** 87% (active)

**Q.** With `CC1C2C=CC1C(c1c3ccc(=O)c(O)c-3oc3c(O)c(O)ccc13)C2C(=O)O` (stereo not drawn) as the compound, how does the growth inhibition read?
**A.** 33% (inactive)

**Q.** With `O=C(O)CN(CCN(CC(=O)O)CC(=O)O)CC(=O)O` as the compound, how does the growth inhibition read?
**A.** 69% (inactive)

**Q.** For `O=S(=O)(F)c1ccc(Cl)cc1C[P+](c1ccccc1)(c1ccccc1)c1ccccc1`, which growth inhibition is on record?
**A.** 77% (active)

**Q.** For `Oc1ccc2ccccc2c1O`, which growth inhibition is on record?
**A.** 81% (active)

**Q.** Which growth inhibition does the source give for `COC1=[C]([Hg][Br])C(OC)OC1OC` (stereo not drawn) here?
**A.** 99% (active)

**Q.** Which growth inhibition does the source give for `Nc1nc(CCl)cs1` here?
**A.** -5% (inactive)

**Q.** For `CCC(C)N1CN(c2ccccc2)C2(CCN(CCCC3(c4ccc(F)cc4)OCCO3)CC2)C1=O` (stereo not drawn), which growth inhibition is on record?
**A.** 93% (active)

**Q.** With `COc1ccc(NP(=S)(Nc2ccc(OC)cc2)c2ccccc2)cc1` as the compound, how does the growth inhibition read?
**A.** 54% (inactive)

Same assay, conditions: S. cerevisiae rad50 strain growth inhibition; at 50.0 µM; stronger effect = higher value

**Q.** Which growth inhibition does the source give for `O=C(c1ccc(Br)cc1)C1C(c2ccccc2)N1C1CCCCC1` (stereo not drawn) here?
**A.** 95.7% (active)

**Q.** With `Cc1cccc2cc3ccccc3c[n+]12` as the compound, how does the growth inhibition read?
**A.** 89.9% (active)

**Q.** Which growth inhibition does the source give for `Cc1ccc(P(=O)(c2ccc(C)cc2)c2ccc(C)cc2)cc1.Cc1ccc(P(=O)(c2ccc(C)cc2)c2ccc(C)cc2)cc1.[Cl][Sn]([Cl])([Cl])[Cl]` here?
**A.** -9.9% (inactive)

**Q.** Which growth inhibition does the source give for `c1ccc(P(CCP(c2ccccc2)c2ccccc2)CCP(c2ccccc2)c2ccccc2)cc1` here?
**A.** 92.3% (active)

**Q.** For `O=[N+]([O-])c1cc2c([N+](=O)[O-])cccc2o1`, which growth inhibition is on record?
**A.** 95.9% (active)

**Q.** For `O=C1CCC[N]1[Hg][N]1CCCC1=O`, which growth inhibition is on record?
**A.** 93.2% (active)

**Q.** With `Oc1c(Cl)c(Cl)c(Cl)c(Cl)c1Cl.[Cu+2]` as the compound, how does the growth inhibition read?
**A.** 88.5% (active)

**Q.** For `ClCCN(CCCl)c1ccc(C=NCCCCN=Cc2ccc(N(CCCl)CCCl)cc2)cc1`, which growth inhibition is on record?
**A.** 88.8% (active)

**Q.** With `CC(C(=O)C1CCCCC1)[n+]1ccccc1` (stereo not drawn) as the compound, how does the growth inhibition read?
**A.** -1.2% (inactive)

**Q.** Which growth inhibition does the source give for `CN(C)CC1CCCCC1=O` (stereo not drawn) here?
**A.** 73.7% (active) and 1.45% (inactive) and -1.35% (inactive)

**Q.** With `CSc1nncc(=O)[nH]1.[Hg]` as the compound, how does the growth inhibition read?
**A.** 99.2% (active)

**Q.** With `CNC(=O)N1CN(c2ccccc2)C2(CCN(CCCC(=O)c3ccc(F)cc3)CC2)C1=O` as the compound, how does the growth inhibition read?
**A.** 51.5% (inactive)

**Q.** For `O=C(OCc1ccccc1)C(C(Cl)c1ccccc1)N(Cc1ccccc1)Cc1ccccc1` (stereo not drawn), which growth inhibition is on record?
**A.** 90.8% (active)

**Q.** With `O=C1C=C(Cl)C(=O)C=C1Cl` as the compound, how does the growth inhibition read?
**A.** 99.2% (active)

**Q.** With `CC(=O)[O][Hg][c]1ccccc1N` as the compound, how does the growth inhibition read?
**A.** 91.6% (active)

**Q.** Which growth inhibition does the source give for `CCOP(=O)(Cc1cccc2ccccc12)OCC` here?
**A.** 4.65% (inactive)

**Q.** Which growth inhibition does the source give for `Nc1c(Cl)cccc1C(=O)O` here?
**A.** 54% (inactive)

**Q.** Which growth inhibition does the source give for `CC(=O)O[C@H]1CC[C@H]2[C@@H]3CCC4=CC(=O)CC[C@@H]4[C@H]3CC[C@]12C` here?
**A.** 96.8% (active)

**Q.** For `C1CC[N-]CC1.CC(=N\O)/C(C)=N/O.CC(=N\O)/C(C)=N/O.OC1[CH-]CCCC1.[Co+2]`, which growth inhibition is on record?
**A.** 23.9% (inactive)

**Q.** Which growth inhibition does the source give for `c1ccc(C(C(=Nc2ccc(Cc3ccc(N=C(C(c4ccccc4)c4ccccc4)N4CC4)cc3)cc2)N2CC2)c2ccccc2)cc1` here?
**A.** 85.6% (active)

**Q.** With `CCN(Cc1ccccc1)CC(O)c1ccc(Cl)c(Cl)c1` (stereo not drawn) as the compound, how does the growth inhibition read?
**A.** 9.25% (inactive)

**Q.** With `CC(=O)OC1C(O)C(C)OC(OC2C(OC(=O)C3CCC4C(C3)OC3(CC(OC(=O)/C=C/c5ccccc5)C(C)CO3)C43CO3)OC(C)C(O)C2OC(C)=O)C1O` (stereo not drawn) as the compound, how does the growth inhibition read?
**A.** 91% (active)

**Q.** For `CCCCC(CC)CNP(=S)(NCC(CC)CCCC)NCC(CC)CCCC` (stereo not drawn), which growth inhibition is on record?
**A.** 58.9% (inactive)

**Q.** Which growth inhibition does the source give for `Oc1c(-c2ccccc2)cc(-[n+]2c(-c3ccccc3)cc(-c3ccccc3)cc2-c2ccccc2)cc1-c1ccccc1` here?
**A.** 91.7% (active)

**Q.** Which growth inhibition does the source give for `Cc1ccc([C@H]2N[C@@H]2c2ccccn2)cc1` here?
**A.** 6.35% (inactive)

**Q.** With `CC[CH2][Sn]([CH2]CC)([CH2]CC)[CH2]CCBr` as the compound, how does the growth inhibition read?
**A.** 99.5% (active)

**Q.** For `O=[N+]([O-])c1cc(S(=O)(=O)F)ccc1S`, which growth inhibition is on record?
**A.** 91.2% (active)

**Q.** Which growth inhibition does the source give for `CCCCN(CCCC)CCc1ccc(OC(=O)c2ccc(N)cc2)cc1` here?
**A.** 82.5% (active)

**Q.** For `Cc1ccc(C(=O)OC(C(=O)O)C(OC(=O)c2ccc(C)cc2)C(=O)O)cc1` (stereo not drawn) (tested in a mixture with another compound), which growth inhibition is on record?
**A.** 6.35% (inactive) and 92.2% (active)

**Q.** Which growth inhibition does the source give for `N#C[S-].[Ce+3].c1ccc(-c2ccccn2)nc1.c1ccc(-c2ccccn2)nc1.c1ccc(-c2ccccn2)nc1` here?
**A.** 91.5% (active)

**Q.** For `Nc1nc(N)c(-c2ccc(Cl)c(Cl)c2)c(CCc2ccc(CNC(=O)c3ccc(S(=O)(=O)F)cc3)cc2)n1`, which growth inhibition is on record?
**A.** 46.7% (inactive)

**Q.** Which growth inhibition does the source give for `CC1C2C=CC1C(c1c3ccc(=O)c(O)c-3oc3c(O)c(O)ccc13)C2C(=O)O` (stereo not drawn) here?
**A.** 17% (inactive)

**Q.** For `O=C(O)CN(CCN(CC(=O)O)CC(=O)O)CC(=O)O`, which growth inhibition is on record?
**A.** 27.9% (inactive) and 13.8% (inactive) and 43.4% (inactive)

**Q.** For `O=S(=O)(F)c1ccc(Cl)cc1C[P+](c1ccccc1)(c1ccccc1)c1ccccc1`, which growth inhibition is on record?
**A.** 45.9% (inactive)

**Q.** Which growth inhibition does the source give for `Oc1ccc2ccccc2c1O` here?
**A.** 66.4% (inactive)

**Q.** Which growth inhibition does the source give for `COC1=[C]([Hg][Br])C(OC)OC1OC` (stereo not drawn) here?
**A.** 99.6% (active)

**Q.** With `Nc1nc(CCl)cs1` as the compound, how does the growth inhibition read?
**A.** -2.05% (inactive) and -11.7% (inactive)

**Q.** With `CCC(C)N1CN(c2ccccc2)C2(CCN(CCCC3(c4ccc(F)cc4)OCCO3)CC2)C1=O` (stereo not drawn) as the compound, how does the growth inhibition read?
**A.** -0.8% (inactive)

**Q.** Which growth inhibition does the source give for `COc1ccc(NP(=S)(Nc2ccc(OC)cc2)c2ccccc2)cc1` here?
**A.** 55% (inactive)
